Active and inactive are the calls of the source. The call rests on the fitted dose curve; in most records, active means well fitted curve in the direction sought with a large enough effect in the repeat runs; inconclusive means weak or mixed curves; inactive means flat fitted curve, though single readings scatter.
On the % scale 0 is the no-effect control and ±100 the full control effect.

A short description of the test: qHTS assay to test for compound auto fluorescence at 590 nm (red) in HepG2 cells (AID 720674). The note with it: HepG2 autofluorescence, red 540/590 nm, 1 h; series mostly up to 91.3 µM. An excerpt:
U.S. Tox21 Program National Center for Advancing Translational Sciences [NCATS] NIH Chemical Genomics Center [NCGC] U.S. Environmental Protection Agency [EPA] National Institutes of Environmental Health Sciences [NIEHS] National Toxicology Program [NTP] U.S. Food and Drug Administration [FDA] Tox21 Assay Overview: Compound auto fluorescence often interferes with screening of the compound library against various biological targets and signaling pathways. Some of these compounds may have fluorophoric properties. Such properties may interfere with the assay outputs resulting in false positives and/or negatives. To decrease such complications and ensure the compound activities are relevant in terms of biological response, the Tox21 10K compound library was screened for auto fluorescence. From the fluorophores used as reporter signals in our screening assays, the auto fluorescence equivalencies of compounds against three fluorophores have been evaluated: Triamterene, Fluorescein and Rose Bengal sodium for blue, green and red fluorescence, respectively. The fluorescence intensities were measured using Excitation/Emission wavelengths at 405/460nm, 485/535nm and 540/590nm for blue, green and red labels, respectively. This assay includes the red fluorescence data.
Tox21 Assay Protocol Summary: 2,000 HepG2 cells in 5 uL of culture medium (MEM containing 10% FBS) per well were dispensed into black wall/clear bottom 1536-well plates using a Multidrop Combi Dispenser (ThermoFisher Scientific, Waltham, MA). The assay plates were incubated overnight at 37 C to allow cell attachment to the well bottom, followed by the transfer of 23 nL compound or DMSO vehicle by a pintool work station (Kalypsys , San Diego, CA). After the assay plates were incubated for 1 hr at 37 C and 5% CO2, fluorescence intensities in the assay plates were measured by an Envision (PerkinElmer, Shelton, CT) plate reader using three labels for measuring blue, green and red fluorescence at […] 460, 535 and 590 nm respectively.
On the technique in general: qHTS replaces the single test concentration by a dilution series.
With `CCCCCCCC(=O)OCCCCCC`, the compound was called inactive.
Same read-out and setting: to `Nc1ccc(N=Nc2ccc(N)cc2)cc1` belongs “inactive”; to `CC(C)(C)C(O)/C=C/c1ccc2c(c1)OCO2` (stereo not given), “inactive”.
Regarding `O=C(O)CCC(=O)c1ccc(-c2ccccc2)cc1`, the fluorescence, relative to Rose Bengal was 0.795% [at 18.6 µM] (inactive).
As for `O=C1CC[C@@H](C(=O)O)N1`, the outcome was inactive.
Regarding `CC1CCCO1` (stereo not given), the compound was classed as inactive.
Still for that read-out and setting: to `CC(C)(C)C1(CCc2ccc(Cl)cc2)CO1` (stereo not given) belongs “inactive”.
As to `CC(C)OC(=O)c1ccccc1C(=O)OC(C)C`, the call was inactive.
Same read-out and setting: to `O=C(O)CO` belongs “inactive”; to `COC(C)(C)OC`, “inactive”.
The same measure, in the same setting: to `CCCCCCCC(=O)Oc1c(Br)cc(C#N)cc1Br` belongs “inactive”; to `Nc1ccn([C@H]2CS[C@@H](CO)O2)c(=O)n1`, “inactive”; to `CCN(CC)CCOC(=O)C(c1ccccc1)c1ccccc1`, “inactive”.
Take `O=C(O)CNC(=O)c1ccccc1I`: the call was inactive.
On the same count and under the same terms, to `O=C(O)c1ccc(O)cc1O` belongs “inactive”; to `CC(CN(CCN(CC(C)OCCO)CC(C)OCCO)CC(C)OCCO)OCCO` (stereo not given), “inactive”; to `CO[C@@H]1[C@@H](OC)[C@H](C)[C@@](O)(CC(=O)O)O[C@H]1[C@H](C)[C@H]1O[C@@]2(CC[C@@](C)([C@H]3CC[C@@](C)([C@@H]4O[C@@H]([C@H]5O[C@](C)(O)[C@H](C)C[C@@H]5C)C[C@@H]4OC4C[C@H](OC)[C@@H](OC)[C@H](C)O4)O3)O2)C[C@H](O)[C@H]1C` (stereo not given in full), “inactive”.
For the compound `SCCc1cnccn1`, the compound was classed as inactive.
Regarding `CCCCCCCCCCCC(=O)OCC(O)CO` (stereo not given), the outcome was inactive.
With `Cc1cn([C@H]2C[C@H](F)[C@@H](CO)O2)c(=O)[nH]c1=O`, the outcome was inactive.
Turning to `CC(=O)OCC1=C(C(=O)O)N2C(=O)[C@@H](NC(=O)CSc3ccncc3)[C@H]2SC1`, the outcome was inactive.
`CCCCCCCCCCCCCCN(C)C`: the fluorescence, relative to Rose Bengal is 0.132% [at 18.6 µM] (inactive).
As to `CN=C(N)NC(=O)Nc1c(C)cccc1C`, the compound was classed as inactive.
On the same count and under the same terms, as for `C[C@@H]1C[C@H]2[C@@H]3CCC4=CC(=O)C=C[C@]4(C)[C@@]3(F)[C@@H](O)C[C@]2(C)[C@@]1(O)C(=O)COP(=O)(O)O`, the entry is “inactive”; as for `O=C(O)c1cc(Cl)cc(Cl)c1O`, “inactive”.
As to `CCCCCCOC(=O)CCCCC`, the compound was classed as inactive.
With `CCC(C)(C)C(=O)O`, the compound was called inactive.
For the compound `C=CC(=O)NC(C)C`, the call was inactive.
For `CC(C)c1ccc(C#N)cc1`, the call was inactive.
Take `Nc1ccc(F)cc1`: the result was inactive.
Same read-out and setting: to `COC1CCC=CO1` (stereo not given) belongs “inactive”; to `CC(C)(O)c1coc(S(=O)(=O)NC(=O)Nc2c3c(cc4c2CCC4)CCC3)c1`, “inactive”; to `Nc1nc2ccc(OC(F)(F)F)cc2s1`, “inactive”.
As to `CC1=CC[C@@]23C[C@@H]1C(C)(C)[C@@H]2CC[C@H]3C`, the compound was classed as inactive.
As to `CCCCCCC(CO)CCCC` (stereo not given), the call was inactive.
Take `CCN(CC)CCOc1ccccc1C(=O)CCc1ccccc1`: the compound was called inactive.
For the compound `CC(C)C(O)C(C)(C)CO` (stereo not given), the compound was called inactive.
As for `O=C(O)CCS`, the call was inactive.
Still for that read-out and setting: to `COc1ccc(-c2cc(C(F)F)nn2-c2ccc(S(N)(=O)=O)cc2)cc1F` belongs “inactive”; to `CC(C)Cc1ccc(CC(=O)O)cc1`, “inactive”.

Values taken from PubChem BioAssay (Tox21).
